Shown is part of a subset that was picked to be rich in hits.
MgrA DNA FP: S. aureus MgrA-DNA binding modulation; fluorescence polarization; inhibition, % (no concentration beside the values); 84,000 tested, 0.13% active; AID 602314; in the data active means inhibition above about 30%, passing the limit was not always enough;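 further: higher means less MgrA bound to DNA so lower polarization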
Hits are given with their value; - = inactive.

SMILES	MgrA DNA FP
CCN1C(=O)NC(=O)/C(=C\c2cn(CC(=O)N3CCCCC3C)c3ccccc23)C1=O (centres undefined)	-
O=[N+]([O-])c1ccc(N2CCCC2)c2nonc12	52
O=C1NC(=S)NC(=O)C1=Cc1ccccc1	-
CCCn1ccc(C(=O)O)n1	-
CC[n+]1c(-c2ccccc2)c2cc(N)ccc2c2ccc(N)cc21	58
COc1ccc(-n2c(C)cc(/C=C3/C(=O)NC(=O)N(Cc4ccco4)C3=O)c2C)cc1	-
CCOC(=O)c1c(CN2CCCCC2)n(Cc2ccccc2)c2cc(Br)c(O)cc12	-
CC12CCC(O)CC1=CCC1C2CCC2(C)C(O)/C(=C/c3ccc(F)cc3)CC12 (centres undefined)	-
N#CC(C#N)=NNc1cc(C(F)(F)F)cc(C(F)(F)F)c1	-
CN1C(=O)/C(=C/c2ccc(I)o2)C(=O)NC1=S	98
N#Cc1csc([N+](=O)[O-])c1	-
CCOC(=O)c1c(CN2CCOCC2)n(Cc2ccccc2)c2cc(Br)c(O)cc12	-
Cc1cc(OC(=O)N(C)C)nc(-c2ccc(Cl)cc2)n1	-
COc1ccccc1C=C(C#N)C#N	-
O=C1NC(=S)N(c2ccc(Br)cc2)C(=O)/C1=C\c1ccc(-c2ccccc2C(=O)O)o1	-

Source: PubChem (ICCB-Longwood Screening Facility, Harvard Medical School)
